GPR32 ag: activates human resolvin D1 receptor GPR32 | CHO-K1 GPR32 beta-arrestin PathHunter luminescence, 90 min; zero percent set by DMSO-only wells | actives 2.5% (n = 48,000) | O75388 | activation, % at 76.9 µM;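 active = activation of at least 60% and not above a set upper limit, about 1 call in 100 departs from these limits; inconclusive = activation of 40% to 60%, or above that upper limit; inactive = activation under 40%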; note: 0% is about no effect
Target sequence (O75388 whole entry, looked up): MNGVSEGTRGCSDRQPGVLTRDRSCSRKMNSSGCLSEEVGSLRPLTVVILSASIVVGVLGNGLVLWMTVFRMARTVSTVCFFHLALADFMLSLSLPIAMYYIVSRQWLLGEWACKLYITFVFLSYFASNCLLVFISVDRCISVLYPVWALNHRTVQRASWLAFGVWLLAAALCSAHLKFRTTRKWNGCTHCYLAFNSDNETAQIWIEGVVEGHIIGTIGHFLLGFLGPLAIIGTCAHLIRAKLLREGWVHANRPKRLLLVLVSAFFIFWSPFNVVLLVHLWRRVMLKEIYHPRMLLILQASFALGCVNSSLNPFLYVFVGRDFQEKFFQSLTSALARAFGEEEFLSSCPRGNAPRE
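Agonism was scored by beta-Gal fragment complementation (chemiluminescent read, 1 h detection at ambient temperature) reporting beta-arrestin binding to GPR32 in engineered CHO-K1 cells. Compound treatment lasted 90 min at 37 C, normalized to a DMSO basal control.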
NTMT1 inhibitor: blocks human N-terminal methyltransferase 1 activity; AID 1645870; Q9BV86; actives 2.5% (n = 59,000); Potency, µM (doses to about 114 µM), for the others: top-dose activity change, negative = inhibition, usual class: inhibitors; NTMT1 MTase-Glo SAH luminescence, purified enzyme;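 note: potency is the fitted concentration of half-maximal effect; plate controls were DMSO vehicle for no effect and no enzyme for full effect; nearly all actives have a fitted effect of over 65% in size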
GALC G270D act: enhancers of human galactocerebrosidase G270D mutant activity in cells; P54803; 145M-Twi-hGALC-G270D cells (Twitcher mouse brain line with human GALC G270D), HMU-beta-Gal fluorescence, 48 h; Potency, µM (series often up to 57.5 µM), actives largely listed as activators; actives 0.1% (n = 45,000); note: potency is the fitted concentration of half-maximal effect; 0% is about no effect; nearly all actives have a fitted effect of over 65% in size
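Fluorescence readout: HMU-β-gal cleavage by mutant GALC (0.1 mM final, citrate/phosphate pH 5.2 with 1 mg/mL taurocholate), stopped with carbonate/bicarbonate plus Triton X-100. Cells: murine Twitcher 145M-Twi expressing human G270D GALC; qHTS for activators.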
p53null 39C kill: p53 null cell cytotoxicity, nonpermissive temperature; H1299 p53-null (neo) cells, 39C, ATPlite viability, 24 h; Potency, µM (top dose mostly 46.1 µM), inactives show top-dose activity, negative = cell killing, actives largely listed as cytotoxic; actives 0.97% (n = 55,000); AID 904;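 note: potency is the fitted concentration of half-maximal effect; 0% = DMSO only and -100% = full killing by 100 µM tamoxifen; nearly all actives have a fitted effect of over 50% in size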
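Cells seeded at 600/well, 37C overnight. Compound added (up to 46 uM), plates shifted to 39C for 24 hr. ATPlite added, luminescence read after 20 min at room temperature.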
SKOV3 invasion: inhibitors of ovarian cancer cell adhesion and invasion in omental model | Potency, µM (top dose mostly 45.8 µM), for inactives: at the top dose activity change, negative = inhibition, most hits filed as inhibitors | AID 1963576 | SKOV3ip1-GFP adhesion/invasion on 3D omental model, fluorescence | actives 0.1% (n = 46,000);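 note: potency is the fitted concentration of half-maximal effect; plate controls were DMSO wells for no effect and tomatine positive control wells for full effect; nearly all actives have a fitted effect of over 65% in size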
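Adhesion/invasion was scored as fixed GFP-labeled SKOV3ip1 cell counts (488/509 nm), normalized to DMSO and tomatine controls. Cancer cells in serum-free medium, with four compound doses (0.36-46 umol/L), sat 2 hr at RT then 16 hr at 37 C on a 48 hr fibroblast/mesothelial/ECM culture.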
p53null 32C kill: kills p53 null cells at the permissive temperature; H1299-neo p53 null cells, ATP luminescence, 24 h, 32C; Potency, µM (top dose mostly 46.1 µM), for the others: at the highest dose activity change, negative = cytotoxicity, usual class: cytotoxic; actives 0.62% (n = 55,000); AID 903;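 note: potency is the fitted concentration of half-maximal effect; 0% = DMSO only and -100% = full killing by 100 µM tamoxifen; nearly all actives have a fitted effect of over 55% in size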
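H1299-neo, 600 cells/well; overnight 37C; cpd up to 46 uM, 24 h at 32C; ATPlite luminescence after 20 min RT; normalized to DMSO (0%) and tamoxifen 100 uM (100% kill); Hill-fit AC50.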
Active calls of the source: *; i = inactive; u = inconclusive; x = not tested or not shown; ! = repeats disagree; [ ] = another dose, or the depositor's remark. The list is not random: actives were taken first. Their share in the collection is about 4%. Unless noted, calls come from the whole dose curve; as a rule, active = well fitted curve in the direction sought with a large enough effect; inconclusive = small, poorly fitted or top-dose-only effect, or another doubt; inactive = no such curve, though single readings can be large; an effect the other way counts as inactive or inconclusive.

SMILES	GPR32 ag	NTMT1 inhibitor	GALC G270D act	p53null 39C kill	SKOV3 invasion	p53null 32C kill
O=C(NCCCN1CCN(c2ccc(F)cc2)CC1)c1cc2c(s1)-c1ccccc1OC2	80*	-1%	i	u	i	u
Cc1ccc(NC(=O)CSc2c3c(nc4ccccc24)CCCC3)cc1F	65*	-3%	i	22µM*	-23%	73%
CN1C(=O)Cc2cc(S(=O)(=O)CCC(=O)Nc3ccc(Cl)c(C(F)(F)F)c3)ccc21	-5	12%	i	53%	9%	2%
CCOCCn1ccc2c(OCC(=O)Nc3cccc([N+](=O)[O-])c3)cccc2c1=O	3	1%	i	u	-9%	-15%
CC(C)=CCCC1(C)Oc2cc3c(c4c2C2C(O4)C(C)(O)CCC21)CN(C(CCC(=O)O)C(=O)O)C3=O (stereo unspecified)	x	-3%[29.8 µM]	x	x	x	x
COc1ccc(Cn2c(-c3ccc(OC)cc3)nc3ccccc32)cc1	x	x	x	-1%	x	-2%
COc1ccc(C)c2sc(N3CCN(C(=O)c4ccco4)CC3)nc12	86*	u	i	23%	5%	-9%
Cc1cccc(-n2nnnc2S(C)(=O)=O)c1	10	1%	i	22%	u	14µM*
CCCc1ccc(S(=O)(=O)N2CCC(c3nnc(-c4cccc(C)c4)o3)CC2)cc1	-18	79µM*	i	6%	-8%	u
Cc1cc(N2CCN(C)CC2)nc2ccc(NC(=O)Nc3ccccc3Br)cc12	103*	-2%	i	u	-10%	u
Cc1ccc(Cl)cc1N1CCN(CCNC(=O)Nc2ccccc2Cl)CC1	-5	89µM*	i	-5%	112%	11%
CCC1CCc2nc3sc(C(=O)Nc4cccc(C(F)(F)F)c4)c(N)c3cc2C1 (stereo unspecified)	21	0%	10µM*	-8%	2%	-7%
O=C(NC[C@H](O)CN1CCc2ccccc2C1)c1ccnc(NC2CCC2)c1	x	10%	x	x	x	x
CCOC(=O)c1c(N)n(-c2cccc(OC)c2)c2nc3ccccc3nc12	2	13%	4µM*	25%	9%	3%
O=C(CC1N=C2c3ccccc3N=C(SCc3ccc(Cl)cc3)N2C1=O)NCCc1ccccc1 (stereo unspecified)	74*	-1%	i	-16%	-2%	4%
Cc1nn(Cc2ccc(Cl)cc2Cl)c(C)c1NC(=O)CCl	x	x	x	13µM*	x	5%
Cc1ccc(CN2COc3ccc4c(C)cc(=O)oc4c3C2)cc1	5	-3%	25µM*	12%	-32%	-8%
O=C1CCCC2=C1C(c1[nH]ncc1Cl)N=C(Nc1ccn[nH]1)N2 (stereo unspecified)	x	10%	x	x	x	x
COc1cc(C(=O)Nc2ccccc2OCc2cc(=O)n3cc(C)sc3n2)cc(OC)c1OC	-3	89µM*	i	11%	i	-2%
Cc1ccc(C)c(N2CCN(CCCNC(=O)c3cnn(-c4cccc(Cl)c4)c3C3CCN(C(=O)OC(C)(C)C)CC3)CC2)c1	-18	3%	i	u	i	-22%
Cc1ccc2nc3sc(C(=O)N4CCN(C5CCN(C)CC5)CC4)cc3cc2c1	x	3%	x	x	x	x
COc1cc(NS(=O)(=O)c2cc(Br)cc3c2N(C(=O)C2CC2)CC3)cc(OC)c1	3	7%	i	u	0%	7.9µM*
CCc1ccc(NS(=O)(=O)c2ccc(NC(=O)N3CCCC3)cc2)cc1	69*	7%	i	25%	i	0%
O=C(CC(Nc1ccc(F)cc1)c1ccccc1)c1ccccc1 (stereo unspecified)	x	x	x	-10%	x	x
CC(=O)c1cccc(Nc2nc(-c3cccc(C)c3)nc3ccccc23)c1	-10	u	i	11µM*	u	u

Bioassay records deposited in PubChem by National Center for Advancing Translational Sciences (NCATS).
